The supplement of paper PMC10849652
The full data set covers some 8,800 targets. This sample favours those with a hit. About 0.5% of all pairs of compound and target were hits. Unmarked numbers belong to inactive results.

Legend:
Test in all cases: log2 fold change, soluble protein after heating vs DMSO (PISA); higher = thermal stabilisation; K562 lysate, 10 uM; active = over 0.2 and 3.5 SD of the protein, either way, in both replicates (recomputed)
erlotinib = compound: C#Cc1cccc(Nc2ncnc3cc(OCCOC)c(OCCOC)cc23)c1 [erlotinib]
Procedure, shortened: (§1)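 A 30 min treatment with 10 μM compound was applied to crude K562 extract at 1 mg/mL protein in PBS pH 7.4 with 1 mM MgCl2. Heating for 3 min spanned 48°C-58°C, after which aliquots were pooled, adjusted to 0.5% NP-40 at 4°C and spun at 21,000xg for 90 min. TMTpro 16plex LC-MS/MS of the supernatant, with channel sums equalised, gave values recorded as log-two fold change in thermal stability against solvent controls, from duplicates.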

[1] = compound: C/C(=N\NC(=O)C1=CC(=CC=C1)S(=O)(=O)N2CCOCC2)/C3=C(C=CC(=C3)Cl)O
Procedure, shortened: as §1

[2] = compound: C1=CC(=CC=C1C2=NC3=C(N2)C=C(C=C3)C(=O)N)OC4=CC=C(C=C4)Cl
Procedure, shortened: as §1

[3] = compound: C1=CC2=C(C=CC(=C2)/C=C\3/C(=O)NC(=NCC4=CC=CS4)S3)N=C1
Procedure, shortened: as §1

[4] = compound: C1=CC2=NC=CN=C2C=C1/C=C/3\C(=O)NC(=O)S3
Procedure, shortened: as §1

[5] = compound: C1=CC=C(C=C1)C2=NC(=C(N2)C3=CC=NC=C3)C4=CC(=C(C=C4)Cl)O
Procedure, shortened: as §1

[6] = compound: C1=CC=C2C(=C1)C3=NNC4=CC=CC(=C43)C2=O
Procedure, shortened: as §1

[7] = compound: C1CCN(C1)C(=O)NC2=CC=CC(=C2)NC3=NC=C(C(=N3)NCCC4=CN=CN4)Br
Procedure, shortened: as §1

[8] = compound: C1CN(CCC1(CC2=CC=C(C=C2)Cl)N)C3=NC=NC4=C3C=CN4
Procedure, shortened: as §1

IRAK-1-4 Inhibitor I = compound: C1COCCN1CCN2C3=CC=CC=C3N=C2NC(=O)C4=CC(=CC=C4)[N+](=O)[O-] [IRAK-1-4 Inhibitor I]
Procedure, shortened: as §1

ibrutinib = compound: C=CC(=O)N1CCC[C@@H](n2nc(-c3ccc(Oc4ccccc4)cc3)c3c(N)ncnc32)C1 [ibrutinib]
Procedure, shortened: as §1

[9] = compound: CC(=O)c1cnc2ccc(-c3cc(Cl)c(O)c(Cl)c3)nc2c1N[C@H]1CC[C@H](CN(C)C)CC1
Procedure, shortened: as §1

ralimetinib = compound: CC(C)(C)Cn1c(N)nc2ccc(-c3[nH]c(C(C)(C)C)nc3-c3ccc(F)cc3)nc21 [ralimetinib]
Procedure, shortened: as §1

[10] = compound: CC(C)(O)CC(=O)NCCn1ccc2ncnc(Nc3ccc(Oc4cccc(C(F)(F)F)c4)c(Cl)c3)c21
Procedure, shortened: as §1

[11] = compound: CC(C)C1=C2N=C(C=C(N2N=C1)NCC3=CC=CC=C3)NCCCCCCN
Procedure, shortened: as §1

[12] = compound: CC1=C(C(CC(=O)N1)C2=CC=C(C=C2)C(F)(F)F)C(=O)NC3=C(C=C4C(=C3)C=NN4)F
Procedure, shortened: as §1

[13] = compound: CC1=C(C2=C(C=C1)C(=O)C3=CC=CC=C3N2CCCN)C
Procedure, shortened: as §1

[14] = compound: CC1=C(C=C(C=C1)NC(=O)C2=CC(=CC=C2)C(C)(C)C#N)NC3=CC4=C(C=C3)N=CN(C4=O)C
Procedure, shortened: as §1

[15] = compound: CC1=C(C=C(C=C1)NC(=O)C2=CC(=CC=C2)N(C)C)NC(=O)C3=CC=C(C=C3)O
Procedure, shortened: as §1

[16] = compound: CC1=CC=C(C=C1)SC2=C3C=C(SC3=CN=C2)C(=O)N
Procedure, shortened: as §1

Chain of UniProt Q8N5I9 (Q8N5I9 whole entry, looked up): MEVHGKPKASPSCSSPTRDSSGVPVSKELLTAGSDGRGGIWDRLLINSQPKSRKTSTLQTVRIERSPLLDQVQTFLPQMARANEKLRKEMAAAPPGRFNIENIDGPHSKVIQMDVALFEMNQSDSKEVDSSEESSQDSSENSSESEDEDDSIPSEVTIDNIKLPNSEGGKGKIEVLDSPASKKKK
Chain of UniProt P54132 (P54132 whole entry, looked up): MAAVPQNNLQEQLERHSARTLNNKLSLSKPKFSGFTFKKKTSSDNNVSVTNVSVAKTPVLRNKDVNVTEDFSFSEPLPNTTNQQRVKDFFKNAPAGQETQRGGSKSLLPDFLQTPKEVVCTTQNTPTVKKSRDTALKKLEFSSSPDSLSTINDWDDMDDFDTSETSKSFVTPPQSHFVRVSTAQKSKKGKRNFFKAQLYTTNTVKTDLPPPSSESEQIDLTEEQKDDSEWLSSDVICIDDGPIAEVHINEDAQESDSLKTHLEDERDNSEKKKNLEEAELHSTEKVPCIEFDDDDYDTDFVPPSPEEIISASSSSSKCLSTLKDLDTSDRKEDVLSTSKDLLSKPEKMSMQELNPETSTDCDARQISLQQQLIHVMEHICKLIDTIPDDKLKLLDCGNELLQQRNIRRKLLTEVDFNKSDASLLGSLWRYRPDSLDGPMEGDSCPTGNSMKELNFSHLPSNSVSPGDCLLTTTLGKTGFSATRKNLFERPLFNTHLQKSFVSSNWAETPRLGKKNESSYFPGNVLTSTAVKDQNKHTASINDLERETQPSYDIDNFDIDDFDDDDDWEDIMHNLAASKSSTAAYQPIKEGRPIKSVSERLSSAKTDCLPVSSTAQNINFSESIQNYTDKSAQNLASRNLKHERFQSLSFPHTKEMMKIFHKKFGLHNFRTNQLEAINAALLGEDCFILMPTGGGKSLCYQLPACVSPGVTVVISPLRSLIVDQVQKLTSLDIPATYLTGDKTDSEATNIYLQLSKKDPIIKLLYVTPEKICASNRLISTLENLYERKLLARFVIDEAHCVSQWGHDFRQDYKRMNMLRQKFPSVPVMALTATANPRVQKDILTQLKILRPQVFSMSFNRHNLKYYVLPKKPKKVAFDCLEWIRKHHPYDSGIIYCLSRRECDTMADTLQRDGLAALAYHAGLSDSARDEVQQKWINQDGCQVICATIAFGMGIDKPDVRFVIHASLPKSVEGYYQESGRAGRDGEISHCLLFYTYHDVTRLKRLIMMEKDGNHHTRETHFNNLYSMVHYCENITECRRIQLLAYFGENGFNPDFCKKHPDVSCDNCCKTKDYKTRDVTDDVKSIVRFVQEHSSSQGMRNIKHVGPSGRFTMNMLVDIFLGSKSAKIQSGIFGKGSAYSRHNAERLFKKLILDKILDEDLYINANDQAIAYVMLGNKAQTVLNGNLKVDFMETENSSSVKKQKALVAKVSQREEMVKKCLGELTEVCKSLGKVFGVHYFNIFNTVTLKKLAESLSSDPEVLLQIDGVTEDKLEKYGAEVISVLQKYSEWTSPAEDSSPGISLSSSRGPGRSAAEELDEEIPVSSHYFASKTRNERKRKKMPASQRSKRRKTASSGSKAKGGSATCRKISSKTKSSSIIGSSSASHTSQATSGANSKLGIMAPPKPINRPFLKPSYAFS
Chain of UniProt Q96B23 (Q96B23 whole entry, looked up): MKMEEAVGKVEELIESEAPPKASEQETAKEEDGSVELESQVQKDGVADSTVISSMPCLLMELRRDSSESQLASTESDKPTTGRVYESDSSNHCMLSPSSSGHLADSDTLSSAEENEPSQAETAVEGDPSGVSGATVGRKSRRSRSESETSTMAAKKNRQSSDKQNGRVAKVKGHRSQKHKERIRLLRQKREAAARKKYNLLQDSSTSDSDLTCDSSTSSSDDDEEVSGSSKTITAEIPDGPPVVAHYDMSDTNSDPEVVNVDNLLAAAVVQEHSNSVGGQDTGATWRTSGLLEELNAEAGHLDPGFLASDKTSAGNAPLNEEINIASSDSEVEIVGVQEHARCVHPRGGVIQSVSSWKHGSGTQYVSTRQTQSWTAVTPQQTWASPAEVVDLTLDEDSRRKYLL
Chain of UniProt O95674 (O95674 whole entry, looked up): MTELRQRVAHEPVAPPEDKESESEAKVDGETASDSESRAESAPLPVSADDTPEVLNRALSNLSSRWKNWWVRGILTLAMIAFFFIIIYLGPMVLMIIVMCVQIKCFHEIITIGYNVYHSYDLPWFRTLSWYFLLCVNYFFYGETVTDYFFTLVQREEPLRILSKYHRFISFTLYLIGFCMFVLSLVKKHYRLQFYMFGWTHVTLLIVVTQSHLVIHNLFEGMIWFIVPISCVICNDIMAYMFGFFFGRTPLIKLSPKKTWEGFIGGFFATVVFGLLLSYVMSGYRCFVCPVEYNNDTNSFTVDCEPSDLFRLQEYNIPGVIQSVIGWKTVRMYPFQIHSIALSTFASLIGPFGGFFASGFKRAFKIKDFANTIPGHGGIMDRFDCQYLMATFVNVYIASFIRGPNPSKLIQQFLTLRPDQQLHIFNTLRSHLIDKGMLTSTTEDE
Chain of UniProt Q15834 (Q15834 whole entry, looked up): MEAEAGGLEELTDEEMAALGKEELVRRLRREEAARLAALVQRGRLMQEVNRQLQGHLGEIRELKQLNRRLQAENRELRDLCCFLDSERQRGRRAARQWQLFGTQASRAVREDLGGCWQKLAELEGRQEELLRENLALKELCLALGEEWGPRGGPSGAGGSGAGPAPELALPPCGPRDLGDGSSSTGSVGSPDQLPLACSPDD
Chain of UniProt P27708 (P27708 whole entry, looked up): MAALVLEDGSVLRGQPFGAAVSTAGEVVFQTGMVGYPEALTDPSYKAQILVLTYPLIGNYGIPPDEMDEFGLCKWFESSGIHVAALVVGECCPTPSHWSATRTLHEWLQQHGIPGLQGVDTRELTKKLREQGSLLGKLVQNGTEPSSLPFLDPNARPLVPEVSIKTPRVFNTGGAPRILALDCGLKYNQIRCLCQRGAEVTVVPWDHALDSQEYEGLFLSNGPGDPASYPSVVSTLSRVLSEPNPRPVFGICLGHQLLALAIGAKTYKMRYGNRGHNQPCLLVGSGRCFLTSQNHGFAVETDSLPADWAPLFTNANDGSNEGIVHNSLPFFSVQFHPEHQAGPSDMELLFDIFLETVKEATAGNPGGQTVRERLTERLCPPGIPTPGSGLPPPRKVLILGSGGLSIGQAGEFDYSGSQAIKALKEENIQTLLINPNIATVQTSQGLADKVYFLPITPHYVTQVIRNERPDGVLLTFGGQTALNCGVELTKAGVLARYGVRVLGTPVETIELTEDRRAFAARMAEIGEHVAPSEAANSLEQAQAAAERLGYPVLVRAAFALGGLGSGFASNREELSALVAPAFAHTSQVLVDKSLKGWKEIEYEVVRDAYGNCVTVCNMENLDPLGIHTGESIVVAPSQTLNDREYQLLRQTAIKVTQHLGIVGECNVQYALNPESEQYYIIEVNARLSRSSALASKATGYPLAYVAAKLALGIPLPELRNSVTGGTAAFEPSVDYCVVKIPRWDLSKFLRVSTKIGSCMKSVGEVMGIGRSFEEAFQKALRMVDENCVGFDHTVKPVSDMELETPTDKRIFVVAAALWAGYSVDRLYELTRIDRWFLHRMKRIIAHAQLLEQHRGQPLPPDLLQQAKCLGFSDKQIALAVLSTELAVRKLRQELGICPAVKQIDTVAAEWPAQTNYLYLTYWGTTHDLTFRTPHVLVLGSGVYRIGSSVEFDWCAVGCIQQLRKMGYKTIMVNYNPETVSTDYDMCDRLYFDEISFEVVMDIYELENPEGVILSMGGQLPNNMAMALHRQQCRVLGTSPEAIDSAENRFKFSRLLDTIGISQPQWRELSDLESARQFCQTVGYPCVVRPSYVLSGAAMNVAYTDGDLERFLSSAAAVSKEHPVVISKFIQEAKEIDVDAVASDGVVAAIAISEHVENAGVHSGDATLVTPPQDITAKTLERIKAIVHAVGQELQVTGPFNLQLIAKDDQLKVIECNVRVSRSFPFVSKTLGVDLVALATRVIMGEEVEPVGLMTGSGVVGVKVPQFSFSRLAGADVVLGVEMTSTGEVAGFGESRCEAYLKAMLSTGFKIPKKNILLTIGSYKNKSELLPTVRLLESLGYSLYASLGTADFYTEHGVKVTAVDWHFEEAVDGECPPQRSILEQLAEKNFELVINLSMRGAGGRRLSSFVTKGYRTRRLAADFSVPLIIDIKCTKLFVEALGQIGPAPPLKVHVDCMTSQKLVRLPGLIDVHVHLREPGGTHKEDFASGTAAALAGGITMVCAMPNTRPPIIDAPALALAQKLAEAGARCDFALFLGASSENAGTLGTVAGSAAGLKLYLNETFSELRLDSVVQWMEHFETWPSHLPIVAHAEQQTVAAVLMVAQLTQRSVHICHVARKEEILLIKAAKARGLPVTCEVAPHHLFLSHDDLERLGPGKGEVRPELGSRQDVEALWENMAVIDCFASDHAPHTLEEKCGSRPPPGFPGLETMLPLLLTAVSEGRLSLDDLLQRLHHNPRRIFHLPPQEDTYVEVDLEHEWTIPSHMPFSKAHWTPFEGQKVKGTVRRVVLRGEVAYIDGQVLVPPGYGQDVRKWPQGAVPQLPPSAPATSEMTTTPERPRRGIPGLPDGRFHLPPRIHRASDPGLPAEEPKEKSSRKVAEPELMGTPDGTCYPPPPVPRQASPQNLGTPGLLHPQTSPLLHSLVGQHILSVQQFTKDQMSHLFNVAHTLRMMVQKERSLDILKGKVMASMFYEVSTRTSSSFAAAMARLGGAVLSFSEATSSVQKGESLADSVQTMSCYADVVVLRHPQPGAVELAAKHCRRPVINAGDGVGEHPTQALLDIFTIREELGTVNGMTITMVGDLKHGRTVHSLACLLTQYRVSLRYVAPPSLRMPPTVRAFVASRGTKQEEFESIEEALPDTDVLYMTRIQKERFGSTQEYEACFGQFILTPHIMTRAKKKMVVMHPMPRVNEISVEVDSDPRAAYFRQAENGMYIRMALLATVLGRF

Target	log2 fold change (erlotinib)	log2 fold change [1]	log2 fold change [2]	log2 fold change [3]	log2 fold change [4]	log2 fold change [5]	log2 fold change [6]	log2 fold change [7]	log2 fold change [8]	log2 fold change (IRAK-1-4 Inhibitor I)	log2 fold change (ibrutinib)	log2 fold change [9]	log2 fold change (ralimetinib)	log2 fold change [10]	log2 fold change [11]	log2 fold change [12]	log2 fold change [13]	log2 fold change [14]	log2 fold change [15]	log2 fold change [16]
CCNK isoform 4 (UniProt O75909)	-0.018	-0.022	-0.012	-0.016	-0.062	-0.039	-0.001	0.01	0.002	-0.021	0.09	0.007	0.042	-0.01	0.012	0.015	-0.017	0.024	-0.037	-0.007
CAD (UniProt P27708)	0.013	0.003	-0.015	0.032	0.013	-0.006	-0.008	-0.002	0.011	-0.004	-0.009	-0.016	0.03	-0.002	0.005	-0.005	0.026	0.009	0.009	0.018
C12orf45 (UniProt Q8N5I9)	-0.038	-0.113	0.027	0.009	-0.037	0.009	0.009	-0.018	0.009	-0.002	0.027	0.003	0.005	0.014	0.033	-0.021	-0.02	-0.018	0.02	-0.043
BLM (UniProt P54132)	-0.034	0.061	-0.042	0.011	0.032	0.079	-0.059	-0.026	-0.01	-0.02	0.128	0.026	-0.015	0.031	-0.005	-0.019	0.03	-0.058	0.019	0.036
C18orf25 (UniProt Q96B23)	-0.025	-0.315	-0.086	0.015	0.001	0.003	0.004	0.005	0.029	0.114	0.114	0.026	0	-0.276 (active)	-0.038	0.073	-0.008	0.04	-0.091	-0.065
BCKDHB (UniProt P21953)	0.013	-0.034	0.033	-0.089	0.049	-0.098	-0.117	0.065	-0.012	0.134	-0.102	0.025	0.003	-0.01	-0.037	0.016	-0.022	-0.078	0.071	0.024
CDS2 (UniProt O95674)	-0.023	0.004	-0.087	-0.008	-0.011	0.079	-0.027	-0.056	0.01	0.214 (active)	0.008	-0.013	-0.061	-0.07	-0.03	-0.025	0.004	0.05	0.04	-0.015
CCDC85B (UniProt Q15834)	-0.126	0.22	-0.066	-0.022	-0.001	-0.058	0.015	-0.361	-0.203	0.011	0.215	-0.248	-0.001	0.05	0.056	–	0.004	-0.016	-0.163	0.014
CDK5RAP1 (UniProt Q96SZ6)	-0.059	0.007	-0.029	0.005	-0.392 (active)	0.043	0.016	-0.016	0.041	-0.018	-0.369	–	-0.018	-0.062	0.122	-0.002	-0.027	-0.001	0.045	–
